Compounds with a hit are over-represented: about 2.7% of the library has one in this group of screens.
gsp antagonist – antagonists of gsp mutant (McCune-Albright syndrome) | AID 624288 | gsp-mutant cells, cAMP HTRF, 30 min | Potency, µM (series often up to 76.9 µM), hits mostly inhibitors | hit rate 0.4% among 340,000; calls by dose curve; cell line not stated here;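 further: intracellular cAMP measured with PDE inhibitor Ro 20-1724 present during compound exposure; nearly all actives have a fitted effect of over 65% in size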
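Cells in G418 medium, seeded 16-24 h, 37C; buffer exchange to DPBS + 1 mM CaCl2, 0.5 mM MgCl2, 0.05% BSA; cpds in DMSO + […] (300 uM stock), 30 min 37C; HTRF cAMP detection.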
RXFP1 agonist – activates the human relaxin receptor RXFP1. Q9HBX9. HEK293T-RXFP1 cAMP TR-FRET, 30 min; response scale: percent of porcine relaxin response, buffer zero. Potency, µM (series often up to 57.5 µM), most hits filed as activators. hit rate 0.3% among 370,000. AID 2676; further: nearly all actives have a fitted effect of over 60% in size
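HEK293 cells stably expressing RXFP1, treated 30 min at 37C with compounds plus PDE4 inhibitor Ro 20174; cAMP measured by HTRF TR-FRET. Normalized to buffer and 29 nM porcine relaxin; EC50 by Hill fit.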
RXFP1 antagonist – antagonists of human relaxin receptor RXFP1; Q9HBX9; HEK293-RXFP1, relaxin-stimulated cAMP HTRF, 30 min; hits give low values; hit rate 0.59% among 350,000; activity change, negative = inhibition, % at 57.5 µM;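 active means activity change of -60% or lower, but not beyond a set lower limit; inconclusive means change between -60% and -40%, or beyond the set limit; inactive means change above -40%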
gsp ag – gsp mutant agonism; gsp mutant cells, cAMP HTRF, 30 min; Potency, µM (doses to about 76.9 µM), actives largely listed as activators; hit rate 0.13% among 340,000; AID 624287; active means well fitted activation curve with a large enough effect; inconclusive means small, poorly fitted or top-dose-only effect, or another doubt; inactive means no such curve, though single readings can be large or run the other way; cell line not stated here;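 further: phosphodiesterase inhibitor Ro 20-1724 added with compounds to block cAMP breakdown; nearly all actives have a fitted effect of over 60% in size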
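Cells stably selected in G418 were plated at 2000/well, grown 16-24 hr, then given compounds in DMSO with the PDE inhibitor […] (300 uM solution added) for 30 min at 37C; cAMP was read by HTRF.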
ClpP mod – qHTS Assay for Activators of ClpP; ATP-dependent Clp protease proteolytic subunit (Bacillus subtilis (strain 168)), P80244; purified B. subtilis ClpP, FRET peptide cleavage, 20 min; Potency, µM (titrated, usually from 57.5 µM); hit rate 1.9% among 340,000; AID 651965, 2013; active means well fitted falling curve with a large enough effect; inconclusive means small, poorly fitted or top-dose-only effect; inactive means no such curve, though single readings can be large or run the other way; further: the source files actives as falling curves though it sought activators and does not explain the sign; nearly all actives have a fitted effect of over 65% in size
Target sequence (P80244 whole entry, looked up): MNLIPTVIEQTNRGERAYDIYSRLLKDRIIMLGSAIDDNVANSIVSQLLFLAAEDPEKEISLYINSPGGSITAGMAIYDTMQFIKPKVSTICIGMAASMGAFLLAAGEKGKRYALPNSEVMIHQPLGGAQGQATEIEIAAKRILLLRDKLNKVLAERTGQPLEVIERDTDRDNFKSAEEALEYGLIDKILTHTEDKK
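Purified B. subtilis ClpP, 10 microg/mL final in Tris/HCl pH8 with KCl, BSA, glycerol and Tween-20, cleaved an Abz/nitrotyrosine-quenched decapeptide. Fluorescence (ex 320, em 430) was read at 0 and 20 min at room temperature. Delta was normalized to 5.8 microM ADEP and DMSO/no-enzyme controls.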
pAkt inh – Akt phosphorylation inhibition | Neuro2A IGF-stimulated pAkt S473 HTRF, 20 min; hits give low values | activity change, % for hits at 50 µM | hit rate 0.32% among 360,000; in the data active means activity change below about -80%; inconclusive means mostly about -51% to -80%
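Neuro2A cells (4,500/well, DMEM with 0.5% FBS) were treated with compound at a single 50 µM final concentration, stimulated with 6 nM IGF for 20 min at 37 °C, and lysed. Phospho-Akt Ser473 was read by HTRF as 665/615 ratio ×10^4.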
ClpP validation – Bacillus subtilis ClpP inhibition, validated hit | shares compounds with ClpP mod | purified B. subtilis ClpP, FRET-FV substrate cleavage, 20 min | AID 743245 | Potency, µM (series often up to 57.5 µM), hits mostly inhibitors | hit rate 40% among 470; further: nearly all actives have a fitted effect of over 70% in size
Numbers stand for hits; n = inactive; u = inconclusive; x = not tested or not shown; [ ] = another dose, or the depositor's remark. Unless noted, the call rests on the fitted dose curve; in most records, active means well fitted curve in the direction sought with a large enough effect; inconclusive means small, poorly fitted or top-dose-only effect, or another doubt; inactive means no such curve, though single readings can be large; an effect the other way counts as inactive or inconclusive.

SMILES	gsp antagonist	RXFP1 agonist	RXFP1 antagonist	gsp ag	ClpP mod	pAkt inh	ClpP validation
O=C(Nc1nncs1)c1cccc(S(=O)(=O)N2CCCC2)c1	n	n	n	n	n	n	x
Cc1nn2c(NCC(C)C)c3c(nc2c1-c1ccccc1)CCC3	n	n	n	n	7.94µM	n	4.85µM
CCCc1cc(=O)oc2cc(C)cc(OCc3nn[nH]n3)c12	n	n	n	n	8.91µM	x	34.3µM
CCN(CC(=O)Nc1c(F)cccc1F)C(=O)c1ccc(C2SCCS2)cc1	n	n	n	n	n	n	n
CN1CCN(C(=O)Cn2ncc3c([nH]c4ccccc43)c2=O)CC1	n	n	n	n	n	x	x
Clc1ccc(N2N=C(c3cccs3)CC2c2ccco2)cc1 (configuration not stated)	n	n	n	n	3.55µM	n	27.3µM
Cn1c(C(=O)NCCC2=CCCCC2)cc2c(=O)n3ccccc3nc21	n	n	n	n	7.94µM	n	n
O=S(=O)(c1ccc(-c2csc(Nc3ccc(Br)cc3)n2)cc1)N1CCCC1	n	n	n	n	3.16µM	n	27.3µM
CCOC(=O)c1cc2c(ccn2C)n1Cc1cc(C)ccc1C	n	n	n	u	n	n	x
CCOc1ccc(S(=O)(=O)Nc2ccc(C(=O)N3CC(C)OC(C)C3)cc2)cc1 (configuration not stated)	n	n	n	u	5.62µM	n	n
C[C@H](CO)N1C[C@H](C)[C@@H](CN(C)C(=O)NC2CCCCC2)Oc2c(NC(=O)c3ccncc3)cccc2C1=O	n	x	x	n	n	n	x
COc1cc2nc(SCC(=O)Nc3ccc(F)cc3)n3nc(CCn4c(C)nc5ccccc54)nc3c2cc1OC	x	n	x	x	n	x	x
COc1ccccc1-c1coc2c(CN(C)C)c(O)ccc2c1=O	n	n	n	n	n	n	x
COc1cc(NC(=O)CCS(=O)(=O)c2nc(-c3cccs3)cc(C(F)(F)F)n2)cc(OC)c1OC	x	n	n	x	n	x	n
O=C(NCc1ccc(F)cc1)c1ccc2oc(=O)n(Cc3ccccc3)c2c1	x	n	x	x	n	x	x
COc1cccc(NC(=O)c2oc3ccccc3c2NC(=O)Cc2cccc(C)c2)c1	x	n	n	x	n	x	x
COc1ccc(OC)c(NC(=O)c2cc3c(Cl)nc4ccccc4c3s2)c1	n	n	n	n	n	n	n
COc1ccccc1NC(=O)c1sc2ncn(Cc3ccccc3C)c(=O)c2c1C	n	u	n	u	n	n	u
CCOc1ccc(NC(=O)CC2Nc3cccc4cccc(c34)NC2=O)cc1 (configuration not stated)	x	n	n	x	n	x	x
CC(C)c1ccc(CN2CCC(n3nccc3NC(=O)C3CCCC3)CC2)cc1	x	x	n	u	n	n	x
CCCNC(=O)c1cnc2sc(N3CCCCCC3)nn2c1=O	x	n	n	x	3.16µM	x	n
COc1ccc(NC(=O)CCNC(=O)c2ccccc2Cl)cc1S(=O)(=O)N1CCCCC1	x	x	n	n	n	n	x
Fc1ccc(-c2cnc(-c3cccs3)o2)cc1	n	n	n	n	6.31µM	n	5.44µM
O=C(Nc1ccc(-c2cn3ccccc3n2)cc1)c1ccc(Cl)cc1	n[15.4 µM]	n	n	n	n	n	n
COc1ccccc1N1CCN(C(=O)c2ccc(C(C)(C)C)cc2)CC1	n	n	n	n	n	n	x
SMILES	gsp antagonist	RXFP1 agonist	RXFP1 antagonist	gsp ag	ClpP mod	pAkt inh	ClpP validation
Cc1cccc(C(=O)N2CCN(c3ncnc4c3cnn4-c3ccccc3)CC2)c1	n	n	n	n	n	n	n
Cc1cc(=O)oc2cc(OCc3cc4c(cc3Cl)OCO4)ccc12	n	n	n	n	n	n	u
C=CCN=C1S/C(=C/c2cccc([N+](=O)[O-])c2)C(=O)N1CC=C	n	n	x	n	n	n	x
CCOc1ccccc1CNC(=O)c1cnc2sc(N3CCCCCC3)nn2c1=O	x	n	n	x	3.16µM	x	n
CCCN(Cc1cc2cc(OC)ccc2[nH]c1=O)C(=O)c1ccco1	n	n	n	n[15.4 µM]	x	n	x
O=C(Cc1ccccc1)NNC(=O)Nc1ccc(Cl)c(Cl)c1	n	n	n	n[15.4 µM]	x	n	x
COc1cccc(CNC(=O)CNS(=O)(=O)c2ccc3nc(C)sc3c2)c1	x	n	n	x	n	x	x
COc1ccc(C(=O)Nc2ccccc2-c2nnn(CC(=O)NCc3ccco3)n2)cc1	n	n	n	n	n	n	u
Cc1ccc(C)c2[nH]c(=O)c(CN(CCCN(C)C)C(=O)NCc3ccccc3)cc12	n	n	n	n	3.55µM	n	u
N#C/C(=C\c1c[nH]c2ccccc12)C(N)=O	n	n	n	n	n	n	x
Cc1cc(N(C)C)cc(C)c1/C=C/c1cc[n+](C)c2ccccc12	x	x	x	x	n	x	x
COc1cccc(C2C(C(=O)Nc3nc4ccccc4s3)=C(C)NC3=C2C(=O)CC(C)(C)C3)c1OC (configuration not stated)	n	n	n	n	n	n	8.63µM
COc1ccc(NCc2cc3cc4c(cc3n(CC(=O)Nc3ccc(C)c(C)c3)c2=O)OCO4)cc1	x	n	x	x	n	x	u
CCN(c1ccccc1)S(=O)(=O)c1ccc(OCc2c(C)noc2C)cc1	n	n	n	n	n	n	x
CCc1cccc(Nc2nn3c(=O)c4ccccc4nc3s2)c1	x	x	x	x	x	x	n
Cc1ccc(-c2ccc(CCC(=O)O)n2-c2ccc(C(=O)O)cc2)cc1	n	n	n	n	n	n	x
CCOC(=O)Cc1c(C)nc2c(C#N)c[nH]n2c1=O	n	n	n	n	u	n	x
COc1ccc(-c2cc(C(=O)N3CCCC(C(F)(F)F)C3)c3ccccc3n2)cc1 (configuration not stated)	n	n	n	n	n	n	x
O=C(CSC1=Nc2ccccc2N=C(c2ccc(F)cc2)C1)Nc1ccc(Cl)cc1	x	n	x	x	n	x	x
C[C@@H](CC#N)CN1CC[C@H](C(C)(C)C)CCC1=O	n	n	x	u	n	n	x
COc1cccc2c1C(=O)/C(=C/c1ccc(N(C)C)cc1)C2	x	x	x	x	n	x	x
CCN(CC(=O)Nc1c(F)cccc1F)C(=O)Cc1csc(-c2ccc(OC)c(OC)c2)n1	n	n	n	n	3.16µM	n	12.2µM
